From PubChem BioAssay (EPA / NIEHS)
Active and inactive are the calls of the source. Rule for the calls: active = hit-call score of the fitted dose curve at least 0.9, where 1 is the maximum; inactive = score below 0.9.

Assay: ATG_TCF_b_cat_CIS: Attagene CIS-FACTORIAL HepG2 Assay for human T-Cell-Factor with beta-catenin (TCF/b-cat) (AID 2282965)
Conditions: HepG2 TCF/beta-catenin cis-reporter transcription, actives raise or lower the signal
Protocol: ATG_CIS is a cell-based, multiplexed-readout assay that uses HepG2, a human liver cell line, with measurements taken at 24 hours after chemical dosing in a 24-well plate.ATG_TCF_b_cat_CIS is one of 52 assay component(s) measured or calculated from the ATG_CIS assay. It is designed to make measurements of mRNA induction, a form of inducible reporter, as detected with fluorescence intensity signals by Reverse transcription polymerase chain reaction (RT-PCR) and Capillary electrophoresis technology.Data from the assay component ATG_TCF_b_cat_CIS was analyzed into 1 assay endpoint. This assay endpoint, ATG_TCF_b_cat_CIS, was analyzed with bidirectional fitting relative to DMSO as the negative control and baseline of activity. Using a type of inducible reporter, measures of mRNA for gain or loss-of-signal activity can be used to understand the reporter gene at the transcription factor-level as they relate to the gene TCF7 and TCF7L2 and LEF1 and TCF7L1. Furthermore, this assay endpoint can be referred to as a primary readout, because this assay has produced multiple assay endpoints where this one serves a reporter gene function. To generalize the intended target to other relatable targets, this assay endpoint is annotated to the dna binding intended target family, where the subfamily is HMG box protein.
Human liver HepG2 cells are transiently transfected with multiple reporter transcription units (MRTUs) in 6-well plates using FuGene 6 reagent (Roche; 3 ml FuGene/1 mg DNA). The MRTU constructs are regulated by a cis-regulating element (promoter). […] A major difference between the CIS and TRANS system is that in CIS activities of endogenous TFs are measured, whereas the TRANS assay evaluates changes in activities of exogenous, chimeric NR-Gal4 proteins. […] At the end of 24 hour incubation, total RNA was isolated using TriZol reagent (Invitrogen). The isolated RNA is then reverse-transcribed using oligo(dT) primer and Mo-MLV reverse transcriptase (Invitrogen) with DNAse I (Ambion) treatment for 30 min. The one-tenth of the produced cDNA was amplified by PCR using Taq DNA polymerase (Invitrogen) and two reporter sequence-specific primers. The PCR products were fluorescently labeled by primer extension with 6-arboxyfluorescein (6-FAM) 5'-labeled reporter sequence-specific primer (2 min at 95 C, 20 s at 68 C and 10 min at 72 C) and these products were digested with 5U of HpaI (New England Biolabs) for 2h at 37 C. The fragments were purified using Qiaquick PCR columns (Qiagen), analyzed on an ABI 3130xL genetic analyzer (Applied Biosystems) with peak positions identified by using a set of X-rhodamine (ROX)-labeled MapMarker1000 molecular weight standards (BioVentures). The raw capillary electrophoresis data was processed using Attagraph software (Attagene).

outcome, inactive:
C=CC(=O)OCCCC
CC(=O)O[C@H]1C[C@@H]2CC[C@@]1(C)C2(C)C
COC(C)(C)CCO
O=C(Nc1ccc2c(c1)Cc1ccccc1-2)C(F)(F)F
C=CC(C)C#N (stereo not given)
CCOC(=O)CC(C)O (stereo not given)
O=C1OC[C@H](Cc2cccc(O)c2)[C@H]1Cc1cccc(O)c1
CCCCCCCCCCCCN1CCCCCC1=O
O=C1OC(=O)c2c(Br)c(Br)c(Br)c(Br)c21
C1=CC2C3C=CC(C3)C2C1 (stereo not given)
COc1ccc(CCC(C)=O)cc1
O=C1OC2(c3ccccc31)c1ccc(O)c(Br)c1Oc1c2ccc(O)c1Br
C=CCCCCCCCCCC
CCCC[P+](CCCC)(CCCC)CCCC
CCc1cc(C(C)(C)C)c(O)c(C(C)(C)C)c1
COc1cc(C(C)C)ccc1C
CCCSc1ccc2nc(NC(=O)OC)[nH]c2c1
CCCC(O)C(O)CO (stereo not given)
CCCCCC(C)=O
C=COCCOCCOC=C
CC/C=C\CCOC(=O)CC
COc1cccc(OC)c1O
OCCCCC(O)CO (stereo not given)
OCc1ccc(Cl)cc1Cl
c1ccc(CN(Cc2ccccc2)Cc2ccccc2)cc1
CC(=O)NCCO
CCN(CCC#N)c1ccc(N=Nc2ccc([N+](=O)[O-])cc2)cc1
CC(CN=Cc1ccccc1O)N=Cc1ccccc1O (stereo not given)
CC(C)c1ccccc1O
C[Si](C)(C)O[Si](C)(C)C
CCOC(=O)CN
COc1ccc(CCO)cc1
CCc1ncc(C)[nH]1
CC(C)C(OC(=O)c1ccccc1)C(C)(C)COC(=O)c1ccccc1 (stereo not given)
C/C=C(\C)C(=O)OCCc1ccccc1
CC(C)OCCO
CCCC(=O)OC(C)(C)Cc1ccccc1
C=C(C)[C@@H]1CC=C(C)C(=O)C1

AC50, active:
Clc1ccc(C(c2ccccc2Cl)C(Cl)Cl)cc1 (stereo not given) 59.9 µM
CCOC(=O)C(C#N)=C(c1ccccc1)c1ccccc1 26 µM
